# Assay results taken from PubChem BioAssay AID463190 (Sanford-Burnham Center for Chemical Genomics, 2010).
# The whole screen tested about 330,000 compounds, of which about 7,300 (2.2%) were called active. Shown is part of a subset that was picked to be rich in actives. A number with no mark means an inactive call.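 How the source made its calls: active means inhibition of at least 40%; inactive means the rest.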
# Experiment: growth inhibitors of tim10-1 mutant yeast, primary screen, luminescence, uHTS (AID 463190);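 further: mutant grown at 25 °C; 0% = DMSO wells with yeast and 100% = wells holding no yeast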
# Details: S. cerevisiae tim10-1 ts strain growth, BacTiter-Glo, 24 h; at 20 µM; active compounds read high
row,Structure (SMILES),inhibition
1,CCOc1ccc(NC(=O)c2ccccc2NS(C)(=O)=O)cc1,-4.15%
2,CN(CC(=O)Nc1cccc(F)c1)C(=O)C1CSC2(C)CCC(=O)N12 (stereo not drawn),2.74%
3,O=c1[nH]n(-c2ccc([N+](=O)[O-])cc2)c(=O)c2ccccc12,-4.91%
4,CCN(C(=O)COC(=O)c1ccccc1O)c1cccc2ccccc12,24.2%
5,CN1CCN(c2cc(=O)n(-c3ccc(Cl)cc3)c(=O)[nH]2)CC1,-20.5%
6,Cc1c(C(=O)Nc2cccc(Cl)c2)cn2c(nc3ccccc32)c1C#N,10.2%
7,Cc1cc(C)n(CCNCc2c(C(=O)N3C[C@@H](C)O[C@@H](C)C3)nc3ccc(Cl)cn23)n1,5.77%
8,COc1ccc(/C=C(\C#N)C(=O)ONC2=NCCCCC2)cc1,48.2% (active)
9,CC(C)(C)Cc1nnc(NC(=O)c2cc(-c3ccccc3)nc3ccccc23)s1,23.3%
10,ON=C1/C(=N\O)CC2(C/C1=N/O)OCCO2,-13.1%
11,O=C(Nc1ccc(F)cc1)C1CCN(C(=O)c2ccc([N+](=O)[O-])cc2)CC1,2.2%
12,Cc1ccc(C)c(N2CCN(S(=O)(=O)c3ccc4c(c3)oc(=O)n4C)CC2)c1,27.4%
13,CC(C)Sc1nnc([C@H](Cc2ccccc2)NC(=O)OC(C)(C)C)o1,15.3%
14,COc1ccc(-c2nnc(SCC(=O)c3ccco3)n2-c2ccccc2)cc1,23.4%
15,Cc1ccc2nc(-c3ccc(Br)cc3)cn2c1,-3.32%
16,S=c1[nH]nc(-c2cccnc2)n1/N=C/C(Cl)=C\c1ccccc1,41.6% (active)
17,Cc1ccc(S(=O)(=O)NCC(=O)N2CCOCCOCCOCCOCC2)cc1,3.97%
18,CC(C)(C)C(=O)/C(C#N)=C/c1ccc(O)cc1,8.78%
19,COc1cc(CN2CCC(n3nccc3NC(=O)CCCc3ccccc3)CC2)ccc1O,25.4%
20,ONC(=Nc1ccc(Cl)cc1)c1ccccc1Cl,42.6% (active)
21,O=C(CC1(O)C(=O)N(CN2CCOCC2)c2ccccc21)c1ccccc1 (stereo not drawn),15.9%

row,Structure (SMILES),inhibition
1,CCOC(=O)c1cn(CC)c2cc(F)c(F)cc2c1=O,-8.23%
2,Cc1ccc(NC(=O)Cc2nc(COC(=O)C(C)NS(=O)(=O)c3ccc(C)cc3)cs2)cc1 (stereo not drawn),15.7%
3,Cc1ccoc1C(=O)Nc1cccc(Oc2ccccc2)c1,49.3% (active)
4,Cc1ccc(C)c(N2CCN(C(=O)CCCCn3c(=O)[nH]c4ccccc4c3=O)CC2)c1,40.7% (active)
5,COc1ccc(C(=O)COC(=O)c2ccc([N+](=O)[O-])s2)cc1OC,57.9% (active)
6,Cc1ccc(C(=O)C(C)OC(=O)Cc2n[nH]c(=O)c3ccccc23)cc1C (stereo not drawn),-2.29%
7,NC(=O)CCC(NS(=O)(=O)c1ccc(Cl)cc1)C(=O)NCc1ccccc1Cl (stereo not drawn),-4.94%
8,O=C(NC(=S)Nc1ccccc1N1CCCCC1)c1ccc(F)cc1,32.4%
9,Cc1ccc(S(=O)(=O)N2CCC(C(=O)NCCC3=CCCCC3)CC2)cc1C,-3%
10,O=C(Cn1c(NCCO)nc2ccccc21)c1ccc(Cl)cc1Cl,1.93%
11,COC(=O)N/N=C/c1ccc(/C=N/NC(=O)OC)cc1,7.21%
12,COc1ccc(N2CCN(C(CNS(=O)(=O)c3ccc(C)cc3)c3ccccc3)CC2)cc1 (stereo not drawn),4.98%
13,Cc1ccc2c(c1)c1ncn(CCC3=CCCCC3)c(=O)c1n2C,22.5%
14,Cc1sc2nc(CC(N)=O)[nH]c(=O)c2c1-c1ccccc1,6.26%
15,O=S(=O)(/C=C/c1ccccc1)N1CCNCC1,7.28%
16,Cc1cccc(NC(=O)c2ccc([N+](=O)[O-])o2)c1,58% (active)
17,CCOc1ccccc1-n1c(SCC(=O)NCc2ccco2)nnc1-c1ccncc1,8.51%
18,C/C(=N\Nc1nc(N2CCOCC2)nc(N2CCOCC2)n1)c1ccc([N+](=O)[O-])cc1,14%
19,O=S(=O)(c1ccc(F)cc1)n1ccc(-c2cnc(-c3ccccc3)s2)n1,24.1%
20,Cc1ccc(C2=NN(C(=O)COc3ncnc4ccccc34)C(c3ccco3)C2)cc1 (stereo not drawn),-2.47%
21,CCn1c(-c2cc(OC)ccc2OC)csc1=Nc1c(C)n(C)n(-c2ccccc2)c1=O,22.1%

row,Structure (SMILES),inhibition
1,Oc1c(CN2CCN(c3ccc(F)cc3)CC2)cc(Cl)c2cccnc12,45.3% (active)
2,C=CCNc1nc(C)nc(OC)n1,7.31%
3,CC/C(=N\O)C(C)(C)/[N+]([O-])=C/c1ccc(Br)cc1,5.1%
4,CCc1cccc2c(C=C(C#N)C#N)cn(CC(=O)N3CCCCC3)c12,18%
5,O=C(COc1ccc(Cl)cc1)NC(=S)Nc1ccccc1N1CCOCC1,4.3%
6,NC(=O)c1ccc(Nc2ccc3nonc3c2[N+](=O)[O-])cc1,-0.57%
7,O=C(CN1CCN(c2ccc(F)cc2)CC1)Nc1cccc(C(F)(F)F)c1,41.1% (active)
8,CN(C(=O)CCN1C(=O)/C(=C/c2ccccc2F)SC1=S)C1CCS(=O)(=O)C1 (stereo not drawn),6.93%
9,Cc1ccc(-c2cn3cc([N+](=O)[O-])ccc3n2)cc1,-1.69%
10,COc1ccc(/C=C2/SC(=O)N(CCCCCC(=O)Nc3ccccc3C(=O)O)C2=S)cc1,40% (active)
11,CCn1c(CNc2ccc(OC)cc2)nnc1SCC(=O)c1ccc(OC)cc1,25.4%
12,COc1ccc(-n2cc(-c3ccccc3)c3c(=S)nc[nH]c32)cc1,40.1% (active)
13,COc1ccc(-c2cnc(SCCNC(=O)c3ccc4c(c3)OCO4)[nH]2)cc1,-13.2%
14,CCOC(=O)Cc1csc(NC(=O)CSc2ccc(Br)cc2)n1,46.9% (active)
15,Cc1ccc(C(=O)O/N=C(\N)c2ccccn2)cc1Cl,26.8%
16,Cc1ccsc1C(=O)OCC(=O)c1cc(C)n(CC2CCCO2)c1C (stereo not drawn),33%
17,CCN(CC(=O)NCc1cccs1)c1nnnn1-c1ccccc1,-19.2%
18,CCOc1ccc(-n2c(SC(C)C(=O)OC)nc3c(c2=O)SCC3)cc1 (stereo not drawn),10.7%
19,O=c1oc(-c2ccco2)nc2sc3c(c12)CCCCC3,41.5% (active)
20,O=C(Nc1ccncc1)Nc1ccc(F)cc1,-16.8%
21,COc1ccc(Cc2nnc(SCC(=O)Nc3ccc(C)c(C)c3)o2)cc1OC,7.89%
